The values that follow come from PubChem BioAssay.

A short description of experiment [1]: Plasmodium falciparum growth inhibition, primary screen, strain 3D7, DAPI fluorescence, 100 nL (AID 1184).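 Also: parasites grown inside human red blood cells in medium with human serum.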 The following applies: P. falciparum 3D7 growth, 3 d, higher = more signal.
Experiment [2] concerns the target Homeobox protein Hox-A13 (Mus musculus) (UniProt Q62424). The experiment can be described thus: inhibitors of HoxA13-DNA binding, primary screen, biochemical, fluorescence polarization, labeled oligonucleotide (AID 1185). The following applies: 15 min, higher = more signal, called active from +8 up or from −8 down.
Experiment [3] is described as follows: inhibitors of hydroxyurea-induced Chk1 phosphorylation, primary screen, imaging, HeLa, phospho-Chk1 antibody, percent positive cells (AID 1186). The following applies: hydroxyurea-induced phospho-Chk1 immunofluorescence imaging, higher = more signal.
The nature of experiment [4]: inhibitors of hydroxyurea-induced Chk1 phosphorylation, primary screen, imaging, HeLa, phospho-Chk1 nuclear intensity (AID 1187). Also: test concentration not given here. The settings on record: hydroxyurea-induced phospho-Chk1 immunofluorescence imaging, higher = more signal.

Active and inactive are the calls of the source. Unless noted, no rule for the calls is given here.

Sequence of Homeobox protein Hox-A13 (Mus musculus) (Q62424 whole entry, looked up): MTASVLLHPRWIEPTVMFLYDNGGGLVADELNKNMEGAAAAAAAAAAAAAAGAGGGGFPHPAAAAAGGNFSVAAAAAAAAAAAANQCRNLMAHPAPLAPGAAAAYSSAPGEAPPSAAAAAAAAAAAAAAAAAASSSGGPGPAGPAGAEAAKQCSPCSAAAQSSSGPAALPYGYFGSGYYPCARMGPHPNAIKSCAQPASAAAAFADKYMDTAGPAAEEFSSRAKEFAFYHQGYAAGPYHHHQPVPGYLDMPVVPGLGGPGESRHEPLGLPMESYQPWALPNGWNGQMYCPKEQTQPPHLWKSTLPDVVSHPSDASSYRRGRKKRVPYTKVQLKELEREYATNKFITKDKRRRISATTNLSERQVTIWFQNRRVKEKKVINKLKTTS

For `CCCCCCC#C[Si](O[C@H](c1ccccc1)c1cn(Cc2ccccc2)nn1)(C(C)C)C(C)C`, the z-score in experiment [1] was -0.934; in experiment [2] it was 1.18 (inactive); in experiment [3], -0.766 (inactive); in experiment [4] it was -0.601 (inactive).

As to `O=C1c2ccccc2[C@@]2(Cc3ccccc3N(CC(F)(F)F)C2=O)[C@H](c2ccc(CO)cc2)N1Cc1ccccc1C(F)(F)F`, the z-score in experiment [1] is 0.226; in experiment [2], -0.0255 (inactive); in experiment [3], -0.563 (inactive); in experiment [4] it was -0.816 (inactive).

Take `CC(C)N1C(=O)c2ccccc2[C@@H](C(=O)NCc2ccccc2)[C@@H]1c1ccc(CO)cc1`: the z-score was -0.3 in experiment [1], -0.468 (inactive) in experiment [2], -0.67 (inactive) in experiment [3] and -0.869 (inactive) in experiment [4].

Regarding `COCCCNC(=O)[C@@]1(Cc2ccccc2)N=C(c2ccc(OCCCO)cc2)O[C@H]1c1ccccc1N=[N+]=[N-]`, the z-score in experiment [1] was -2.43; in experiment [2], -3.11 (inactive); in experiment [3] it was -0.362 (inactive); in experiment [4], -0.373 (inactive).

Regarding `COc1ccc([Si](C)(C)[C@@H]2[C@@H](CCn3cc(CCO)nn3)O[C@]3(C(=O)N(Cc4ccc(N5C(=O)c6cccc7cccc5c67)cc4)c4ccccc43)[C@H]2C)cc1`, the z-score was -2.41 in experiment [1], -1.56 (inactive) in experiment [2], -1.02 (inactive) in experiment [3] and -0.956 (inactive) in experiment [4].

As for `C=CCNC(=O)[C@@H]1[C@H]2C(=O)O[C@H](c3ccccc3)[C@H](c3ccccc3)N2[C@H](c2ccc(O)cc2)[C@@]12C(=O)N(C(=O)OCCOC)c1ccc(C#Cc3ccc(OC)cc3)cc12`, the z-score was -1.08 in experiment [1], -0.182 (inactive) in experiment [2], 0.148 (inactive) in experiment [3] and 0.446 (inactive) in experiment [4].

`COCCCNC(=O)[C@@]1(C)c2ccccc2C(=O)N(Cc2cc(F)cc(C(F)(F)F)c2)[C@H]1c1ccc(CO)cc1`: the z-score in experiment [1] was -0.753; in experiment [2], -2.01 (inactive); in experiment [3] it was -0.1 (inactive); in experiment [4], 0.802 (inactive).

Take `CC(C)C(=C=CC[C@@H](O)c1ccc(CO)o1)CCO`: the z-score in experiment [1] was -0.0113; in experiment [2] it was -3.45 (inactive); in experiment [3] it was -0.969 (inactive); in experiment [4], -0.763 (inactive).

On to `O=C(O)[C@H]1C[C@H]2C(=O)NCC(=O)N2[C@H]1c1cccc(OCCO)c1`, for which the z-score in experiment [1] was -0.52; in experiment [2] it was -3.76 (inactive); in experiment [3], 0.328 (inactive); in experiment [4], 0.212 (inactive).

With `CC(C)(C)OC(=O)CC[C@@]12N=C(c3ccc(OCCCO)cc3)O[C@@H]1c1ccccc1N(Cc1ccccc1)C2=O`, the z-score in experiment [1] is -2.19; in experiment [2], -1.44 (inactive); in experiment [3] it was -0.501 (inactive); in experiment [4], -0.284 (inactive).

With `COC(=O)C1=CC(c2ccc(CO)cc2)=CC(C2CC2)N(C)C=C1C(=O)OC` (stereo unspecified), the z-score in experiment [1] was -0.591; in experiment [2], -8.22 (active); in experiment [3], -0.516 (inactive); in experiment [4], -0.732 (inactive).

As for `C=CCN1C(=O)[C@@]2(O[C@@H](CCO)[C@H]([Si](C)(C)c3ccc(OC)cc3)[C@H]2C)c2cc(N(C=O)c3ccccc3)ccc21`, the z-score in experiment [1] is -2.56; in experiment [2], -3.62 (inactive); in experiment [3], -1.21 (inactive); in experiment [4], -0.407 (inactive).

`C=C(COC)/C(=C/C[C@H](OC(C)=O)c1ccc(CO)o1)c1cnc2ccccc2c1`: the z-score in experiment [1] was -0.649; in experiment [2], -4.41 (inactive); in experiment [3], -0.595 (inactive); in experiment [4], -0.669 (inactive).

As for `CC(CO)N1C(=O)[C@@H]2C3C(=O)OCCC/C=C\[C@H]3OC23C=CCN(Cc2ccccc2)C(=O)[C@@H]13` (stereo partly specified), the z-score in experiment [1] was -0.518; in experiment [2], -5.46 (inactive); in experiment [3], -0.6 (inactive); in experiment [4] it was -0.674 (inactive).

As to `COc1c(C)cc(-c2cc3c(c(CCc4ccccc4)n2)[Si](C(C)C)(C(C)C)OC3)cc1C`, the z-score in experiment [1] was -0.633; in experiment [2] it was -0.207 (inactive); in experiment [3] it was -0.666 (inactive); in experiment [4] it was -0.461 (inactive).

`C[N+](C)(C)CCCCNC(=O)[C@@H]1C[C@@H]2C(=O)NCC(=O)N2[C@@H]1c1cccc(OCCO)c1`: the z-score in experiment [1] is -0.664; in experiment [2] it was -1.4 (inactive); in experiment [3] it was 0.469 (inactive); in experiment [4], 1.31 (inactive).

Consider `C=CC[C@]1(C(=O)N2CCCCC2)COC(c2ccc(OCCCO)cc2)=N1`, for which the z-score in experiment [1] is -2.13; in experiment [2] it was -4.15 (inactive); in experiment [3], -0.8 (inactive); in experiment [4], -1.06 (inactive).

As to `COc1ccc([Si](C)(C)[C@@H]2[C@@H](CC(=O)N3CCC[C@H]3CO)O[C@]3(C(=O)N(Cc4ccc(I)cc4)c4ccccc43)[C@H]2C)cc1`, the z-score in experiment [1] was -2.17; in experiment [2], -2.86 (inactive); in experiment [3] it was -0.703 (inactive); in experiment [4], -0.413 (inactive).

Consider `COC(=O)C(CC#Cc1ccc2c(c1)[C@]1(C(=O)N2)[C@H](c2ccccc2OCCO)N2[C@H](c3ccccc3)[C@H](c3ccccc3)OC(=O)[C@H]2[C@@H]1C(=O)N1CCCCCCC1)C(=O)OC`, for which the z-score in experiment [1] was -2.2; in experiment [2], 3.62 (inactive); in experiment [3] it was 0.114 (inactive); in experiment [4], 0.72 (inactive).

As to `Cc1ccc(N2C(=O)c3ccccc3[C@](C)(C(=O)NC3CC3)[C@@H]2c2ccc(CO)cc2)nc1`, the z-score in experiment [1] was 0.202; in experiment [2], -1.18 (inactive); in experiment [3] it was -0.0797 (inactive); in experiment [4], 0.24 (inactive).

For `COC(=O)C(CC#Cc1ccc2c(c1)[C@]1(C(=O)N2)[C@H](C(=O)O)[C@H]2C(=O)O[C@H](c3ccccc3)[C@H](c3ccccc3)N2[C@@H]1c1ccc(OCCO)cc1)C(=O)OC`, the z-score in experiment [1] is -2.14; in experiment [2], -6.34 (inactive); in experiment [3], -0.192 (inactive); in experiment [4] it was 0.124 (inactive).

On to `CCCNC(=O)[C@@]1(Sc2ccc(C)cc2)CC(=O)N(Cc2cc(C(F)(F)F)cc(C(F)(F)F)c2)[C@@H]1c1ccc(CO)cc1I`, for which the z-score in experiment [1] is -0.975; in experiment [2], -2.86 (inactive); in experiment [3] it was -0.661 (inactive); in experiment [4], -0.6 (inactive).

Consider `CC(C)(C)OC(=O)CC[C@]1(C(=O)NCc2ccccc2)N=C(c2ccc(OCCCO)cc2)O[C@H]1c1ccccc1N=[N+]=[N-]`, for which the z-score in experiment [1] was -2.16; in experiment [2], -0.908 (inactive); in experiment [3], -0.328 (inactive); in experiment [4] it was 0.252 (inactive).

Regarding `COc1ccc(CCNC(=O)[C@@]2(Sc3ccc(C)cc3)CC(=O)N(Cc3ccccc3)[C@@H]2c2ccc(CO)cc2I)cc1`, the z-score is -1.01 in experiment [1], -1.1 (inactive) in experiment [2], 0.0564 (inactive) in experiment [3] and 0.672 (inactive) in experiment [4].

Consider `C=C(C1=CCN(S(=O)(=O)c2ccc(C)cc2)C1)[C@@H](OC(C)=O)[C@@H]1CCCN1S(=O)(=O)c1ccccc1[N+](=O)[O-]`, for which the z-score was -2.68 in experiment [1], -3.62 (inactive) in experiment [2], -0.353 (inactive) in experiment [3] and 0.0039 (inactive) in experiment [4].

For `CC(C)(C)OC(=O)CC[C@]1(C(=O)NCc2ccccc2)COC(c2ccc(OCCCO)cc2)=N1`, the z-score in experiment [1] is -0.561; in experiment [2], -5.02 (inactive); in experiment [3] it was 0.0879 (inactive); in experiment [4], 0.166 (inactive).

Regarding `C#CCN1C(C(=O)OCC)OC[C@H]1c1ccccc1` (stereo partly specified), the z-score in experiment [1] is -1.53; in experiment [2] it was 0.387 (inactive); in experiment [3] it was -0.285 (inactive); in experiment [4], 0.0032 (inactive).

With `O=C(N1CCCCC1)[C@@]1(Cc2ccccc2)N=C(c2ccc(OCCCO)cc2)O[C@H]1c1ccccc1`, the z-score in experiment [1] is -2.18; in experiment [2], -3.68 (inactive); in experiment [3], -1.29 (inactive); in experiment [4] it was -1.55 (inactive).

For the compound `CCOC(=O)C[C@H]1[C@H](OC(=O)c2ccc(-c3ccccc3)cc2)[C@@H](NC(=O)C2CCCCC2)c2cc(OCCCO)ccc2N1C(=O)c1ccc2ccccc2n1`, the z-score in experiment [1] was -0.915; in experiment [2] it was -0.844 (inactive); in experiment [3], -0.807 (inactive); in experiment [4], -0.479 (inactive).

Take `CC(=O)OC(C/C=C\B1OC(C)(C)C(C)(C)O1)c1ccccc1` (stereo unspecified): the z-score is -1.41 in experiment [1], -1.28 (inactive) in experiment [2], -0.873 (inactive) in experiment [3] and -1.16 (inactive) in experiment [4].

As to `CC(C)NC(=O)[C@@H]1c2ccccc2C(=O)N(Cc2cc(F)cc(C(F)(F)F)c2)[C@H]1c1ccc(CO)cc1`, the z-score in experiment [1] was -0.327; in experiment [2] it was -2.19 (inactive); in experiment [3], -0.121 (inactive); in experiment [4], 0.0894 (inactive).

For `CC(C)(C)OC(=O)CC[C@@]1(C(=O)N2CCOCC2)N=C(c2ccc(OCCCO)cc2)O[C@@H]1c1ccccc1`, the z-score was -1.19 in experiment [1], -4.03 (inactive) in experiment [2], -0.31 (inactive) in experiment [3] and -0.323 (inactive) in experiment [4].

For `CCCCC(=C=CC[C@H](O)c1cccc(OCCO)c1)CCO`, the z-score was -1.01 in experiment [1], -2.75 (inactive) in experiment [2], -0.0801 (inactive) in experiment [3] and -0.401 (inactive) in experiment [4].

For the compound `C=C(COC)C(=O)CC[C@H](OC(=O)c1cccnc1)c1cccc(OCCO)c1`, the z-score in experiment [1] was -1.66; in experiment [2], -3.09 (inactive); in experiment [3] it was -0.458 (inactive); in experiment [4], -0.203 (inactive).

In the case of `C=C(C(=O)CC[C@@H](OC(C)=O)c1ccccc1OCCO)C(C)C`, the z-score in experiment [1] is -1.59; in experiment [2] it was -1.92 (inactive); in experiment [3], -0.345 (inactive); in experiment [4], -0.171 (inactive).

As to `CN1C=C(C(=O)OCCS(C)(=O)=O)C(C(=O)OCCS(C)(=O)=O)=CC(CCCO)=CC1c1cccs1` (stereo unspecified), the z-score in experiment [1] was -0.654; in experiment [2], -5.5 (inactive); in experiment [3], -0.084 (inactive); in experiment [4], -0.389 (inactive).

For the compound `CC(C)N1CC=CC23O[C@@H]4/C=C\CCCOC(=O)C4[C@H]2C(=O)N(CCCO)[C@@H]3C1=O` (stereo partly specified), the z-score in experiment [1] was -0.723; in experiment [2] it was -4.49 (inactive); in experiment [3], -0.235 (inactive); in experiment [4], 0.101 (inactive).

Regarding `O=C1N(CCS(=O)(=O)c2ccccc2)Cc2ccccc2[C@@H]2OC(c3ccc(OCCCO)cc3)=N[C@]12Cc1ccccc1`, the z-score was -2.19 in experiment [1], 2.39 (inactive) in experiment [2], -0.354 (inactive) in experiment [3] and 0.111 (inactive) in experiment [4].

With `CCN(CC)c1ccc(N2CC=CC34O[C@@H]5C=CCOC(=O)[C@@H]5[C@H]3C(=O)N(C(C)CO)[C@@H]4C2=O)cc1` (stereo partly specified), the z-score was 0.339 in experiment [1], -3.29 (inactive) in experiment [2], 0.36 (inactive) in experiment [3] and 0.325 (inactive) in experiment [4].
